Consider 25 compounds from PubChem BioAssay (NCI).

Molecules are shown by their SMILES. Compounds without any hit were thinned out: in the full panel of roughly 83,000, 20% have a hit.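 Compound tested at a single concentration for 48 hours in 96-well plates; a percent growth value below 10 was scored as active.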 Values without a mark were called inactive. The source made the active and inactive calls.

Among the test systems are RPMI-8226 leukemia; OVCAR-8 ovarian; OVCAR-5 ovarian; OVCAR-4 ovarian; SK-OV-3 ovarian; OVCAR-3 ovarian; HS 578T breast; NCI/ADR-RES ovarian; IGROV1 ovarian.
Holding throughout (assay): NCI-60 one-dose screen, 48 h (100 = growth as untreated, 0 = no growth, -100 = all killed)
Common to all, as to conditions: 10 µM unless noted

On to `Cc1cccc(-[n+]2noc(N)n2)c1`, for which the growth in the test with RPMI-8226 leukemia was 68.5%; in the test with OVCAR-8 ovarian, 100%; in the test on OVCAR-5 ovarian, 99.2%; in the test with OVCAR-4 ovarian it was 84%; in the test on SK-OV-3 ovarian it was 86.3%; in the test on OVCAR-3 ovarian, 77%. The results for the growth in the test on HS 578T breast and in the test with NCI/ADR-RES ovarian were 129% and 84.8%, respectively.

Consider `CCOC(=O)CNC(=O)Sc1ccc(C(C)(C)C)cc1`, for which the growth with OVCAR-8 ovarian was 94%; in the test on OVCAR-5 ovarian, 123%; in the test on OVCAR-4 ovarian, 89.7%; with SK-OV-3 ovarian it was 116%; in the test on IGROV1 ovarian it was 74.9%; in the test on OVCAR-3 ovarian, 104%. The growth is 99.2% in the test with HS 578T breast and 102% in the test on NCI/ADR-RES ovarian.

In the case of `O=C1C=C[C@H](O)[C@@]2(CO)O[C@@H]12`, the growth in the test on OVCAR-8 ovarian was 78.2%; with OVCAR-5 ovarian, 126%; in the test with OVCAR-4 ovarian it was 90%; in the test with SK-OV-3 ovarian, 115%; in the test on IGROV1 ovarian, 27.6%; in the test on OVCAR-3 ovarian, 55%. Also, the growth with HS 578T breast is 100%; in the test on NCI/ADR-RES ovarian, 86.3%.

As for `CN1CCCN(C(c2ccccc2)c2ccc(Cl)cc2)CC1` (centres undefined), the growth is 101% with RPMI-8226 leukemia; 105% with OVCAR-8 ovarian; 98.8% in the test with OVCAR-5 ovarian; 84.2% in the test with OVCAR-4 ovarian; 110% in the test with SK-OV-3 ovarian; 104% in the test with OVCAR-3 ovarian. The growth is 86.3% in the test on HS 578T breast and 94% with NCI/ADR-RES ovarian.

As to `S=C=Nc1ccc2ccccc2c1`, the growth was 103% with RPMI-8226 leukemia; 105% in the test on OVCAR-8 ovarian; 107% with OVCAR-5 ovarian; 117% in the test on IGROV1 ovarian; 114% in the test with OVCAR-3 ovarian; 104% in the test on HS 578T breast. The growth in the test with NCI/ADR-RES ovarian is 102%.

`CCOC(=O)c1ccc(NC(=O)Nc2nccs2)cc1`: the growth is 6.43% (active) in the test on RPMI-8226 leukemia; 8.24% (active) in the test with OVCAR-8 ovarian; 25.9% with OVCAR-5 ovarian; 10.8% with SK-OV-3 ovarian; -16.2% (active) in the test on IGROV1 ovarian; -48.8% (active) in the test on OVCAR-3 ovarian. In addition, the growth in the test with HS 578T breast is 48.4%; with NCI/ADR-RES ovarian, -6.67% (active).

Consider `C(=C\c1ccncc1)/c1ccncc1`, for which the growth was 121% in the test with OVCAR-8 ovarian; 114% in the test with OVCAR-5 ovarian; 92.4% in the test with OVCAR-4 ovarian; 120% in the test on SK-OV-3 ovarian; 169% in the test on OVCAR-3 ovarian; 114% in the test with HS 578T breast. In addition, the growth in the test with NCI/ADR-RES ovarian was 98%.

With `CN=S(=O)(OCCCCCOS(=O)(=NC)c1ccc(C)cc1)c1ccc(C)cc1` (centres undefined), the growth in the test with RPMI-8226 leukemia is 75.2%; in the test with OVCAR-8 ovarian, 95%; with OVCAR-5 ovarian, 106%; with SK-OV-3 ovarian, 100%; in the test on IGROV1 ovarian it was 13.6%; with OVCAR-3 ovarian, 104%. The growth in the test with HS 578T breast was 90.1%; with NCI/ADR-RES ovarian, 89.7%.

As for `NC(CCl)=NCC12CC3CC(CC(C3)C1)C2`, the growth in the test on RPMI-8226 leukemia is -50.4% (active); in the test on OVCAR-5 ovarian, 7.23% (active); in the test with OVCAR-4 ovarian, 11.3%; in the test on SK-OV-3 ovarian it was 24.2%; in the test on OVCAR-3 ovarian, -21.9% (active); with HS 578T breast it was 47.9%. Besides, the growth in the test on NCI/ADR-RES ovarian is 3.54% (active).

For `CCOP(=O)(NC(c1ccccc1)c1ccccc1)OCC`, the growth was 104% with RPMI-8226 leukemia; 108% with OVCAR-5 ovarian; 106% with OVCAR-4 ovarian; 107% in the test on SK-OV-3 ovarian; 92.2% in the test with IGROV1 ovarian; 112% with OVCAR-3 ovarian. The growth in the test on HS 578T breast is 107%; in the test on NCI/ADR-RES ovarian, 104%.

`Oc1cc(O)c2c(c1)O[C@H](c1ccc(O)c(O)c1)[C@@H](O)C2`: the growth was 98% in the test on OVCAR-8 ovarian; 100% in the test with OVCAR-5 ovarian; 109% with SK-OV-3 ovarian; 103% in the test on IGROV1 ovarian; 117% with HS 578T breast; 101% in the test on NCI/ADR-RES ovarian.

For `O=c1cc(Cl)nc2ccccn12`, the growth with RPMI-8226 leukemia is 114%; in the test on OVCAR-5 ovarian, 101%; with OVCAR-4 ovarian, 120%; with SK-OV-3 ovarian it was 110%; in the test with IGROV1 ovarian it was 96.5%; in the test with OVCAR-3 ovarian, 100%. The growth in the test with HS 578T breast and in the test with NCI/ADR-RES ovarian was 104% each time.

Regarding `COC1=C(OC)C(=O)C(SC/C=C(\C)CCCC(C)CCCC(C)CCCC(C)C)=CC1=O` (centres undefined), the growth was 18.7% in the test with OVCAR-8 ovarian; 25.7% in the test on OVCAR-5 ovarian; 27.9% with OVCAR-4 ovarian; 45.4% with SK-OV-3 ovarian; -9.75% (active) in the test with IGROV1 ovarian; 13.6% in the test with OVCAR-3 ovarian. Also, the results for the growth in the test with HS 578T breast and in the test with NCI/ADR-RES ovarian were 63.6% and 11.6%, respectively.

As to `C[n+]1c(/C=C\C=C\N2CCCCC2)sc2ccccc21`, the growth in the test with RPMI-8226 leukemia was -30.4% (active); in the test with OVCAR-8 ovarian it was -17.7% (active); in the test on OVCAR-5 ovarian, 18.2%; with OVCAR-4 ovarian, 16.4%; in the test on SK-OV-3 ovarian, -3.97% (active); in the test on HS 578T breast, 34.5%. Moreover, the growth in the test with NCI/ADR-RES ovarian is 62.5%.

Take `Cc1cc(NC(=O)c2ccccc2)c(Cl)cc1N`: the growth was 95.9% with OVCAR-8 ovarian; 103% in the test on OVCAR-5 ovarian; 97.5% in the test with OVCAR-4 ovarian; 107% with SK-OV-3 ovarian; 33.3% with IGROV1 ovarian; 119% in the test on OVCAR-3 ovarian. Moreover, the growth is 109% in the test with HS 578T breast and 102% with NCI/ADR-RES ovarian.

`ClCc1cccc2c(CCl)cccc12`: the growth in the test on RPMI-8226 leukemia is 31%; with OVCAR-5 ovarian, 114%; in the test on OVCAR-4 ovarian it was 94.4%; in the test with SK-OV-3 ovarian, 83%; with IGROV1 ovarian, 54.9%; in the test with OVCAR-3 ovarian it was 62.7%. The growth was 98.8% in the test on HS 578T breast and 69.2% in the test on NCI/ADR-RES ovarian.

With `CCC(=O)C1C(=O)c2ccccc2C1=O`, the growth with RPMI-8226 leukemia was 115%; with OVCAR-8 ovarian, 99.8%; in the test with OVCAR-5 ovarian, 103%; in the test on OVCAR-4 ovarian it was 102%; with SK-OV-3 ovarian, 116%; with OVCAR-3 ovarian, 104%. Besides, the growth in the test on HS 578T breast is 135%; in the test on NCI/ADR-RES ovarian, 106%.

Regarding `Cc1cc(Nc2ccc3c(c2)OCO3)c2cc3c(cc2n1)OCO3`, the growth in the test on RPMI-8226 leukemia was -19.9% (active); with OVCAR-5 ovarian, 45%; in the test on OVCAR-4 ovarian, 81.4%; in the test with SK-OV-3 ovarian, 16.2%; in the test on IGROV1 ovarian, -37.2% (active); in the test with OVCAR-3 ovarian, -45.1% (active). The growth with HS 578T breast was -14.2% (active); in the test with NCI/ADR-RES ovarian, -8.22% (active).

For `CCCCCCCCCCC(=O)CCCCCCCCCC`, the growth in the test on RPMI-8226 leukemia was 98.8%; in the test on OVCAR-8 ovarian it was 109%; in the test with OVCAR-5 ovarian it was 103%; in the test with OVCAR-4 ovarian, 103%; with SK-OV-3 ovarian, 92.1%; in the test with OVCAR-3 ovarian, 118%. Further, the figures for the growth with HS 578T breast and in the test with NCI/ADR-RES ovarian were 114% and 100%, respectively.

Consider `CCOC(=O)/C(C#N)=C\c1c[nH]c2ccccc12`, for which the growth in the test on RPMI-8226 leukemia is 55.7%; with OVCAR-8 ovarian, 85%; in the test on OVCAR-5 ovarian it was 111%; with OVCAR-4 ovarian, 86.8%; with SK-OV-3 ovarian, 96.2%; with OVCAR-3 ovarian, 103%. Besides, the values for the growth in the test on HS 578T breast and in the test with NCI/ADR-RES ovarian were 116% and 88.5%, respectively.

For `c1ccc(Nc2ccccn2)nc1`, the growth with RPMI-8226 leukemia is 71.2%; in the test on OVCAR-8 ovarian, 100%; in the test with OVCAR-5 ovarian it was 102%; in the test on OVCAR-4 ovarian, 100%; in the test with IGROV1 ovarian it was 114%; in the test on OVCAR-3 ovarian, 108%. Moreover, the growth in the test with HS 578T breast is 113%; in the test with NCI/ADR-RES ovarian it was 112%.

With `CCNCC(C)(C)O`, the growth is 107% with RPMI-8226 leukemia; 106% in the test with OVCAR-8 ovarian; 100% in the test with OVCAR-5 ovarian; 110% with SK-OV-3 ovarian; 112% in the test on IGROV1 ovarian; 117% in the test on OVCAR-3 ovarian. Further, the results for the growth in the test on HS 578T breast and in the test on NCI/ADR-RES ovarian were 113% and 102%, respectively.

In the case of `C=C1CC2(OC1=O)C(=O)N(C)c1ccc(I)cc12` (centres undefined), the growth was -60% (active) in the test with RPMI-8226 leukemia; -10.3% (active) in the test with OVCAR-5 ovarian; -87.6% (active) with OVCAR-4 ovarian; 67.6% in the test with SK-OV-3 ovarian; -66.9% (active) in the test with IGROV1 ovarian; -96.9% (active) in the test with OVCAR-3 ovarian. For the same compound, the growth in the test on HS 578T breast was -5.25% (active); with NCI/ADR-RES ovarian, -66% (active).

Regarding `CN(C)Cc1ccccn1`, the growth is 90.9% in the test on RPMI-8226 leukemia; 102% with OVCAR-5 ovarian; 106% in the test with OVCAR-4 ovarian; 112% with SK-OV-3 ovarian; 102% in the test with IGROV1 ovarian; 117% with OVCAR-3 ovarian. Moreover, the figures for the growth in the test with HS 578T breast and in the test with NCI/ADR-RES ovarian were 114% and 103%, respectively.

Regarding `NNC(=O)N/N=C1\C(=O)N(c2nccs2)C(=O)C(=O)C1c1nc2ccccc2s1` (centres undefined), the growth in the test with OVCAR-8 ovarian was 95%; in the test on OVCAR-5 ovarian, 102%; in the test on OVCAR-4 ovarian it was 105%; with SK-OV-3 ovarian it was 103%; in the test with IGROV1 ovarian, 93.2%; in the test on OVCAR-3 ovarian, 102%. Further, the growth in the test on HS 578T breast was 96.2%; in the test on NCI/ADR-RES ovarian, 103%.
